The values below come from PubChem BioAssay (NCI).

The structures appear in SMILES notation. About 83,000 compounds went through this panel and 20% of them were active in at least one assay; those are over-represented in the sample as a whole.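 In brief: 96-well plates, 48 h treatment, single concentration, percent growth endpoint.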 Values without a mark were called inactive. Activity calls are given as the source filed them. The calls were made as follows: active = growth percent below 10; inactive = the rest.

Among the test systems are SK-MEL-2 melanoma; EKVX NSCLC; SN12C renal; UO-31 renal; TK-10 renal; ACHN renal; CAKI-1 renal; CCRF-CEM leukemia; MOLT-4 leukemia; SR leukemia; RPMI-8226 leukemia; OVCAR-8 ovarian; OVCAR-5 ovarian; OVCAR-4 ovarian; SK-OV-3 ovarian; IGROV1 ovarian; OVCAR-3 ovarian; HS 578T breast; NCI/ADR-RES ovarian; A498 renal.
Holding throughout (test): NCI-60 one-dose screen, 48 h (100 = growth as untreated, 0 = no growth, -100 = all killed)
Holding throughout (settings): 10 µM unless noted

`CC(CCc1ccccc1)NC(=O)c1n[nH]c(=O)c2ccccc12` (stereo not given): the growth with SK-MEL-2 melanoma was 79.2%; in the experiment on EKVX NSCLC, 105%; with SN12C renal it was 107%; in the experiment on UO-31 renal, 47.5%; in the experiment with TK-10 renal it was 89.6%; in the experiment with ACHN renal, 97.8%. Moreover, the growth with CAKI-1 renal is 104%; with CCRF-CEM leukemia, 83.4%; with MOLT-4 leukemia it was 83.4%; with SR leukemia, 60.7%; with RPMI-8226 leukemia it was 85.6%; in the experiment with OVCAR-8 ovarian it was 101%. In addition, the growth in the experiment with OVCAR-5 ovarian is 118%; in the experiment on OVCAR-4 ovarian, 102%; in the experiment on SK-OV-3 ovarian it was 118%; with IGROV1 ovarian, 3.79% (active); in the experiment with OVCAR-3 ovarian, 112%; with HS 578T breast, 96.8%. The growth in the experiment on NCI/ADR-RES ovarian was 121%.

With `CCN1C(=O)N(CC)C2C1NN=c1s/c(=C\c3cccc(F)c3)c(=O)n12` (stereo not given), the growth with SK-MEL-2 melanoma was 51.5%; with EKVX NSCLC, 64.3%; with SN12C renal, 31.5%; in the experiment with UO-31 renal, 50.8%; with TK-10 renal, 61.8%; in the experiment on ACHN renal, 29.1%. Besides, the growth with CAKI-1 renal was 40.8%; in the experiment on A498 renal it was -15.3% (active); in the experiment on MOLT-4 leukemia, 19.1%; with SR leukemia it was 4.36% (active); with RPMI-8226 leukemia it was -0.526% (active); in the experiment with OVCAR-8 ovarian it was 21.2%. The growth is 55.6% in the experiment with OVCAR-5 ovarian; 72.3% in the experiment with SK-OV-3 ovarian; 29.9% with IGROV1 ovarian; -2.21% (active) in the experiment on OVCAR-3 ovarian; 17.9% in the experiment with HS 578T breast; 5.73% (active) in the experiment with NCI/ADR-RES ovarian.

For the compound `CC(Br)C(OC(=O)c1ccccc1Cl)c1cc2c(cc1Br)OCO2` (stereo not given), the growth in the experiment on SK-MEL-2 melanoma was 90.4%; in the experiment with EKVX NSCLC, 76.6%; with SN12C renal it was 98.9%; in the experiment with UO-31 renal, 49.1%; with TK-10 renal, 82.1%; in the experiment on ACHN renal, 88.2%. The growth in the experiment with CAKI-1 renal was 70%; with A498 renal, 88.5%; in the experiment with CCRF-CEM leukemia, 103%; in the experiment with MOLT-4 leukemia, 75.6%; in the experiment on RPMI-8226 leukemia, 92.2%; with OVCAR-8 ovarian it was 94.8%. Also, the growth is 77.9% with OVCAR-4 ovarian; 124% in the experiment on SK-OV-3 ovarian; 68.9% with IGROV1 ovarian; 89% in the experiment on OVCAR-3 ovarian; 88.2% with HS 578T breast; 85.1% in the experiment on NCI/ADR-RES ovarian.

For the compound `CCN1C(=S)N(CC)C2Nn3c(s/c(=C4\C(=O)N(C)c5ccccc54)c3=O)=NC21` (stereo not given), the growth was 70.4% in the experiment on SK-MEL-2 melanoma; 54.6% in the experiment with EKVX NSCLC; 51.3% in the experiment with SN12C renal; 37.2% with UO-31 renal; 96.9% with TK-10 renal; 52.5% in the experiment with ACHN renal. In addition, the growth was 30.8% in the experiment with CAKI-1 renal; -8.5% (active) in the experiment on A498 renal; 61.8% in the experiment on MOLT-4 leukemia; 22.6% with SR leukemia; 36.8% in the experiment on RPMI-8226 leukemia; 54.5% with OVCAR-8 ovarian. For the same compound, the growth with OVCAR-5 ovarian is 67.5%; in the experiment on OVCAR-4 ovarian, 47.5%; with IGROV1 ovarian it was 53.3%; in the experiment with OVCAR-3 ovarian, 20.2%; with HS 578T breast it was 48.8%; in the experiment with NCI/ADR-RES ovarian it was 6.63% (active).

As for `Cc1ccc(-c2csc3nc(C)c(CCCl)c(=O)n23)cc1`, the growth is 94.5% in the experiment on SK-MEL-2 melanoma; 76.8% in the experiment on EKVX NSCLC; 101% in the experiment with SN12C renal; 70.4% in the experiment on UO-31 renal; 113% with TK-10 renal; 99% with ACHN renal. The growth in the experiment with CAKI-1 renal was 88%; in the experiment on A498 renal, 104%; with CCRF-CEM leukemia it was 104%; in the experiment on MOLT-4 leukemia, 85.6%; in the experiment with OVCAR-8 ovarian it was 103%; in the experiment with OVCAR-5 ovarian, 107%. Further, the growth was 82.1% in the experiment with OVCAR-4 ovarian; 105% in the experiment with SK-OV-3 ovarian; 78.8% in the experiment with IGROV1 ovarian; 99.4% in the experiment with OVCAR-3 ovarian; 83% with HS 578T breast; 105% in the experiment on NCI/ADR-RES ovarian.

As to `COC(=O)CCCCN=Cc1c(O)c(O)c(C(C)C)c2cc(C)c(-c3c(C)cc4c(C(C)C)c(O)c(O)c(C=NCCCCC(=O)OC)c4c3O)c(O)c12`, the growth in the experiment on SK-MEL-2 melanoma was 17.3%; in the experiment with EKVX NSCLC it was 14.4%; in the experiment with SN12C renal it was 16.1%; in the experiment on UO-31 renal, 14.7%; in the experiment with TK-10 renal, 12.6%; in the experiment on ACHN renal, 13.4%. Also, the growth was 50.8% in the experiment on CAKI-1 renal; 12.2% with A498 renal; 18.4% with CCRF-CEM leukemia; 14.4% in the experiment on MOLT-4 leukemia; 16.4% with OVCAR-8 ovarian; 17.8% in the experiment on OVCAR-5 ovarian. Besides, the growth in the experiment on OVCAR-4 ovarian is 13.7%; in the experiment on IGROV1 ovarian, 26.4%; in the experiment on OVCAR-3 ovarian, 14.3%; in the experiment on HS 578T breast it was 9.48% (active); with NCI/ADR-RES ovarian, 52.8%.

In the case of `CC1Cc2c(N(C)C)ncnc2N(C)c2ccc(O)cc21` (stereo not given), the growth is 89.6% in the experiment with SK-MEL-2 melanoma; 71.3% with EKVX NSCLC; 99% in the experiment on SN12C renal; 80.2% with UO-31 renal; 95.9% in the experiment with TK-10 renal; 101% in the experiment on ACHN renal. Besides, the growth in the experiment with CAKI-1 renal is 70.7%; with A498 renal, 76.7%; in the experiment on CCRF-CEM leukemia it was 85.3%; with MOLT-4 leukemia it was 75.6%; in the experiment on RPMI-8226 leukemia, 82.9%; in the experiment with OVCAR-5 ovarian, 99.4%. The growth in the experiment on OVCAR-4 ovarian was 84.6%; in the experiment with SK-OV-3 ovarian it was 86%; in the experiment on IGROV1 ovarian, 93.6%; in the experiment with OVCAR-3 ovarian it was 88.8%; in the experiment with HS 578T breast, 76.2%; in the experiment on NCI/ADR-RES ovarian it was 84.2%.

With `O=C(Cc1n[nH]c(=O)c2ccccc12)OCc1c(Cl)cccc1Cl`, the growth with SK-MEL-2 melanoma was 35.5%; in the experiment with EKVX NSCLC, 154%; in the experiment with SN12C renal, 102%; in the experiment with UO-31 renal, 103%; with TK-10 renal it was 99%; with ACHN renal, 74.7%. Also, the growth in the experiment on CAKI-1 renal was 107%; in the experiment on A498 renal, 91.3%; in the experiment on CCRF-CEM leukemia, 61%; with MOLT-4 leukemia it was 32.9%; with OVCAR-5 ovarian, 95.7%; in the experiment with OVCAR-4 ovarian, 105%. Further, the growth in the experiment on SK-OV-3 ovarian was 113%; with IGROV1 ovarian, 29.4%; in the experiment with OVCAR-3 ovarian it was 84.5%; in the experiment with HS 578T breast, 103%; in the experiment with NCI/ADR-RES ovarian, 82.4%.

With `CCN1C(=O)N(CC)C2C1NN=c1s/c(=C3\C(=O)N(C4CCCC4)c4ccccc43)c(=O)n12` (stereo not given), the growth in the experiment with SK-MEL-2 melanoma is 41.3%; in the experiment with EKVX NSCLC, 56.1%; in the experiment with SN12C renal, 31.6%; with UO-31 renal, 37.2%; in the experiment on TK-10 renal, 24.4%; in the experiment on ACHN renal, 31.9%. The growth was 32.1% in the experiment with CAKI-1 renal; -25.9% (active) with A498 renal; 7.37% (active) with MOLT-4 leukemia; 0.0502% (active) in the experiment with SR leukemia; -0.279% (active) with RPMI-8226 leukemia; 23% with OVCAR-8 ovarian. The growth with OVCAR-5 ovarian was 49.7%; in the experiment with IGROV1 ovarian it was 31.9%; in the experiment on OVCAR-3 ovarian it was -35.3% (active); in the experiment with HS 578T breast, -7.85% (active); in the experiment with NCI/ADR-RES ovarian, -22.8% (active).
